Test in all cases: DAPPL (digital affinity profiling via proximity ligation, sequencing); 10 mM Tris-HCl pH 7.5, 50 mM NaCl, 1 mM DTT, 4% glycerol, room temperature, 30 min; GST-TFs on glutathione beads, 16-mer random dsDNA library, 0.1% formaldehyde crosslink after washing; high values mean tight binding
The target of one experiment is T1, FEV (Homo sapiens, UniProt Q99581 1-238).
T1 sequence: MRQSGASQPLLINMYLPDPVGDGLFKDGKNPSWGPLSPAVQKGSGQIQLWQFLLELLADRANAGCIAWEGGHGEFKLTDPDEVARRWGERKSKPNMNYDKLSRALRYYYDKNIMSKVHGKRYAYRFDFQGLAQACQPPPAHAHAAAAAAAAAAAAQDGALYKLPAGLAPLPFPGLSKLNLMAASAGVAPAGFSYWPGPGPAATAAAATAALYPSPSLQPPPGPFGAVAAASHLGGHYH
Particulars: protein: recombinant; tags: N-terminal GST; dsDNA, one strand shown. The gist of the method: (§1)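 Human transcription factors carrying a GST fusion were produced in yeast, bound to glutathione beads, tagged with DNA barcodes and pooled together with a tag-only sample. Each pool was held with 200 nmole of a random double-stranded 16-mer DNA library in Tris/NaCl/DTT/glycerol buffer for 30 min at room temperature, then washed, crosslinked in 0.1% formaldehyde, proximity-ligated with BsaI/T4 ligase (1 h, 37 °C), PCR-amplified and sequenced on an Illumina NextSeq500. Binding signal is the read frequency of each hexamer for a given factor divided by its frequency in the tag-only sample.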

For a further experiment, the target named is ETV5 (Homo sapiens, UniProt P41161 1-510). Particulars: protein: recombinant; tags: N-terminal GST; dsDNA, one strand shown. The gist of the method: as §1
Sequence of ETV5 (P41161 whole entry): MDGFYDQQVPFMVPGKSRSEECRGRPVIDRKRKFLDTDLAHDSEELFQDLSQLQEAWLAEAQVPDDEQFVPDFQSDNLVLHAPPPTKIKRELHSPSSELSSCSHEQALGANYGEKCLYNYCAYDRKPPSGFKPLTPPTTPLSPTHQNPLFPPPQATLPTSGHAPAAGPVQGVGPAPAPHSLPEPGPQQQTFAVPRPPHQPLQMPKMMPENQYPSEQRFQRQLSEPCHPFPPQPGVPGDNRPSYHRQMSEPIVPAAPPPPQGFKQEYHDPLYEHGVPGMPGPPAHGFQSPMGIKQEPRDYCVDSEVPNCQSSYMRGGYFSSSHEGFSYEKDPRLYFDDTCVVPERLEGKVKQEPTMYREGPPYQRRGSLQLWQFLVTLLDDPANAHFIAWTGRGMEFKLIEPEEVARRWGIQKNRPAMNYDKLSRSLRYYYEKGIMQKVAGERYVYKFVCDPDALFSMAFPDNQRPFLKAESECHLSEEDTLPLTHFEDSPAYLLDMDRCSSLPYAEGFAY
For another experiment, the target named is HSF1 (Homo sapiens, UniProt Q00613 1-529). The following applies: protein: recombinant; tags: N-terminal GST; chain copies: 3; dsDNA, one strand shown. In a few lines:
as §1

In another experiment the target is T2, SPIC (Homo sapiens, UniProt Q8N5J4 1-248).
T2 sequence: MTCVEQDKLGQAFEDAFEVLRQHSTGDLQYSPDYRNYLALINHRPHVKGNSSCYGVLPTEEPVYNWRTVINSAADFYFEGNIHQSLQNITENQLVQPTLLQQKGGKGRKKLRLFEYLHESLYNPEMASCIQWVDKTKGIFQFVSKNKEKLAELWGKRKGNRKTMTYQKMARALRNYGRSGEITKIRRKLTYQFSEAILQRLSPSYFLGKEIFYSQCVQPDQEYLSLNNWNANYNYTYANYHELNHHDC
The following applies: protein: recombinant; tags: N-terminal GST; dsDNA, one strand shown. The gist of the method: as §1

For another experiment, the target named is ELF4 (Homo sapiens, UniProt Q99607 1-663). The following applies: protein: recombinant; tags: N-terminal GST; dsDNA, one strand shown. The gist of the method:
as §1

For the next experiment, the target named is T3, ELK4 (Homo sapiens, UniProt P28324-2 1-405).
T3 sequence: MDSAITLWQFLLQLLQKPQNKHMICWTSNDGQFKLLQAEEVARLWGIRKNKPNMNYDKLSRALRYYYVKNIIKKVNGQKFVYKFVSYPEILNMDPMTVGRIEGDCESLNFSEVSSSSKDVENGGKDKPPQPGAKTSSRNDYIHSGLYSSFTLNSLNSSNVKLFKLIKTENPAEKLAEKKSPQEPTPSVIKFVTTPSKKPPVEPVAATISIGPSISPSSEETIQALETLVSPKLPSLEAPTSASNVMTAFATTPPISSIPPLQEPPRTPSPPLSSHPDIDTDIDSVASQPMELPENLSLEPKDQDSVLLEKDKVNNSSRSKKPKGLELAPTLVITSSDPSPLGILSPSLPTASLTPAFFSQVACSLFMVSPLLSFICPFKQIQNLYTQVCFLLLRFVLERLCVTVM
Particulars: protein: recombinant; tags: N-terminal GST; dsDNA, one strand shown. In a few lines: as §1

The target in the next experiment is T4, ETV2 (Homo sapiens, UniProt O00321 1-342).
T4 sequence: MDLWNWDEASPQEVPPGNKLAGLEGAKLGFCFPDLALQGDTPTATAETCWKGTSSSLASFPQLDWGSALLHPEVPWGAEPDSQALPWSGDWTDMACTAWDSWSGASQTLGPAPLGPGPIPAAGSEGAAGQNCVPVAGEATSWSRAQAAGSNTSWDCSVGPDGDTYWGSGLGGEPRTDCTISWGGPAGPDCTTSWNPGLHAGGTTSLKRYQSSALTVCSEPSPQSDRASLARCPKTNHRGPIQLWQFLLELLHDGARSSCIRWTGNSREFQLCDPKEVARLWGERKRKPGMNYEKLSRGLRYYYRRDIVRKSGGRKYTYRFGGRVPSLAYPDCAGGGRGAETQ
Particulars: protein: recombinant; tags: N-terminal GST; dsDNA, one strand shown. In a few lines: as §1

The next experiment concerns the target T5, ELF3 (Homo sapiens, UniProt P78545 1-371).
T5 sequence: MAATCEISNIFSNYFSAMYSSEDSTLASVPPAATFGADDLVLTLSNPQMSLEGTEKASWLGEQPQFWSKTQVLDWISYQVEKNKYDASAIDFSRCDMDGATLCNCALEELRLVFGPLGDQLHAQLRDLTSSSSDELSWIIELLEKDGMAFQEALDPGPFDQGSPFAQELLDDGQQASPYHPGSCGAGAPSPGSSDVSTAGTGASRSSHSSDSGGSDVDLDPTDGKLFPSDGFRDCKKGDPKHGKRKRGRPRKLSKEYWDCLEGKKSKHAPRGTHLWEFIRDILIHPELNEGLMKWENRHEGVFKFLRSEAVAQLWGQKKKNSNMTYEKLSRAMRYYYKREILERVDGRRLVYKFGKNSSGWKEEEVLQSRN
The following applies: protein: recombinant; tags: N-terminal GST; dsDNA, one strand shown. In a few lines:
as §1

The target in another experiment is CRX (Homo sapiens, UniProt O43186 1-299). The following applies: protein: recombinant; tags: N-terminal GST; dsDNA, one strand shown. In a few lines: as §1
Sequence of CRX (O43186 whole entry): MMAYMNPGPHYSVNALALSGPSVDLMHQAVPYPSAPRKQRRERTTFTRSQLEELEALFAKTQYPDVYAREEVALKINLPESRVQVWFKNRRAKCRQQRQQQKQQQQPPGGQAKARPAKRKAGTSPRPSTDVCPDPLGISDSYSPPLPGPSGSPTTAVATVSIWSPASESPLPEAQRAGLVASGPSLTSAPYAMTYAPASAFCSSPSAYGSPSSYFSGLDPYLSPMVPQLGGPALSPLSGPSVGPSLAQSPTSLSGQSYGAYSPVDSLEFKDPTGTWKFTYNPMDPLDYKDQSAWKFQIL
The next experiment addresses ETV1 (Homo sapiens, UniProt P50549 1-477). Particulars: protein: recombinant; tags: N-terminal GST; dsDNA, one strand shown. In a few lines:
as §1

The target in another experiment is T6, ERF (Homo sapiens, UniProt P50548 1-548).
T6 sequence: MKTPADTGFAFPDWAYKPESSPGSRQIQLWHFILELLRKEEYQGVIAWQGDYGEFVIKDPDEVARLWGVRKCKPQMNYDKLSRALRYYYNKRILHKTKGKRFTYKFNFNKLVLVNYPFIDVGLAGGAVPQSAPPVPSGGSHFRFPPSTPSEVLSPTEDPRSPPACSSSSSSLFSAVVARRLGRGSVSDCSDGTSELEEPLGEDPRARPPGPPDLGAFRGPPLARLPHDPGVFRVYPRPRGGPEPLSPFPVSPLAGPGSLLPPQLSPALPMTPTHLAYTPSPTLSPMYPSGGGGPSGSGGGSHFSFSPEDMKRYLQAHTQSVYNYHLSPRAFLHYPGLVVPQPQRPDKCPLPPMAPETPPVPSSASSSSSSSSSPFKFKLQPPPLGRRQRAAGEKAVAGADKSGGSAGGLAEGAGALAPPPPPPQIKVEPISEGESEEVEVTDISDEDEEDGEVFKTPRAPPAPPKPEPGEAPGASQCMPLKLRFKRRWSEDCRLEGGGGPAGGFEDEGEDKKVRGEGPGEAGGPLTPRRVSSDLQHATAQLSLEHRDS
The following applies: protein: recombinant; tags: N-terminal GST; dsDNA, one strand shown. The gist of the method: as §1

Another experiment concerns the target T7, ETV3L (Homo sapiens, UniProt Q6ZN32 1-361).
T7 sequence: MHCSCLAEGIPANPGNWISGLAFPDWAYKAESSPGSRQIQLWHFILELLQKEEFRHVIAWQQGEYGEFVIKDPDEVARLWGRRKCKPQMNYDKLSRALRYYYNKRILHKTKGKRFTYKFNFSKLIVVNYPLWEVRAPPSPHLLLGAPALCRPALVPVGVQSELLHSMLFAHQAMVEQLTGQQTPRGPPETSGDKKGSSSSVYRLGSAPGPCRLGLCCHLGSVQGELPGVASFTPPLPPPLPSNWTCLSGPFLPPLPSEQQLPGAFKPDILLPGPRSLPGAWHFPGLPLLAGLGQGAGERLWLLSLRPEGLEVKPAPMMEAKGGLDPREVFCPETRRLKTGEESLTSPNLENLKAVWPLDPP
The following applies: protein: recombinant; tags: N-terminal GST; dsDNA, one strand shown. The gist of the method: as §1

For a further experiment, the target named is T8, ETS2 (Homo sapiens, UniProt P15036 1-469).
T8 sequence: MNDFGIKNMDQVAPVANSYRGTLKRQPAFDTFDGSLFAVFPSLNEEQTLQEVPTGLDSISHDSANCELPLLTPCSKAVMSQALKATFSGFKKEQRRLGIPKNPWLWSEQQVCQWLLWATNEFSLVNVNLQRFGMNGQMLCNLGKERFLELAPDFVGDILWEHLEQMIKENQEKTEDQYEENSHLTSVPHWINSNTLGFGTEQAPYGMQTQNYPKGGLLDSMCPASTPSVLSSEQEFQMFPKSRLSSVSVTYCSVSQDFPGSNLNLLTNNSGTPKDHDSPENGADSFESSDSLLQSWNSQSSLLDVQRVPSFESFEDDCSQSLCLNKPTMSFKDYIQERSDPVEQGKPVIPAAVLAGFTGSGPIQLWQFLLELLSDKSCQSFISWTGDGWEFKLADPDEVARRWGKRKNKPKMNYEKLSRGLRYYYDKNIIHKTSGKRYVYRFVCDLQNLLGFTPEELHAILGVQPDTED
Particulars: protein: recombinant; tags: N-terminal GST; dsDNA, one strand shown. In a few lines:
as §1

A further experiment addresses T9, SPDEF (Homo sapiens, UniProt O95238 1-335).
T9 sequence: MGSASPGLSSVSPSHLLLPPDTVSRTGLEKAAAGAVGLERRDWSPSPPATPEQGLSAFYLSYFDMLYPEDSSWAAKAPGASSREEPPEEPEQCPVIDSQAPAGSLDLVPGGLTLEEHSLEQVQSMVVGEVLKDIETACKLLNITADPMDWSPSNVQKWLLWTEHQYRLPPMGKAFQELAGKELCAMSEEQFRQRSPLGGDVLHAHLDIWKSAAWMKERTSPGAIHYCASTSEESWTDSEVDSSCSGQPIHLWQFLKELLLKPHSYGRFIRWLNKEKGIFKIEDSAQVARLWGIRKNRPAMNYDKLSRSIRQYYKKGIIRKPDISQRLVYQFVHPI
The following applies: protein: recombinant; tags: N-terminal GST; dsDNA, one strand shown. In a few lines: as §1

In the next experiment the target is T10, ETV7 (Homo sapiens, UniProt Q9Y603 1-341).
T10 sequence: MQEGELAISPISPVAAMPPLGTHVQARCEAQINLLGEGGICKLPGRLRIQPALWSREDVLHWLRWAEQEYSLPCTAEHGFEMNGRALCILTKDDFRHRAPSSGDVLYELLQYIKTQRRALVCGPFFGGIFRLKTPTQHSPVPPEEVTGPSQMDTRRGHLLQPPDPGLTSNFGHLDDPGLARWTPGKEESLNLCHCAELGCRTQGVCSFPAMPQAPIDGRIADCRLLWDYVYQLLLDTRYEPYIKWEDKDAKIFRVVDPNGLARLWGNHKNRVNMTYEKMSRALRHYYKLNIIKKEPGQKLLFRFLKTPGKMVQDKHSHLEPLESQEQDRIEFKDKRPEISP
The following applies: protein: recombinant; tags: N-terminal GST; dsDNA, one strand shown. In a few lines:
as §1

The target of the next experiment is T11, ELF5 (Homo sapiens, UniProt Q9UKW6-2 1-255).
T11 sequence: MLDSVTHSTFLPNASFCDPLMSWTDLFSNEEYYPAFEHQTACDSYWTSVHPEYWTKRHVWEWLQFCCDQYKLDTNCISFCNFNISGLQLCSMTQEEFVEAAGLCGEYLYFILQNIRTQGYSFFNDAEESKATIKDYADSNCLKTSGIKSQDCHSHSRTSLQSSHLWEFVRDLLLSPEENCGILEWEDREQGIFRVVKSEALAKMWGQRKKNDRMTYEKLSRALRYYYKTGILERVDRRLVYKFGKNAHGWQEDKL
The following applies: protein: recombinant; tags: N-terminal GST; dsDNA, one strand shown. In a few lines: as §1

For another experiment, the target named is T12, ETV3 (Homo sapiens, UniProt P41162-2 1-143).
T12 sequence: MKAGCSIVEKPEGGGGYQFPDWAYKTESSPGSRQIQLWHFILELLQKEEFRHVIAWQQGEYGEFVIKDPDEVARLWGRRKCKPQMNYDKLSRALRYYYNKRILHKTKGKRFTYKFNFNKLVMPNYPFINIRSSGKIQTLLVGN
The following applies: protein: recombinant; tags: N-terminal GST; dsDNA, one strand shown. The gist of the method: as §1

In a further experiment the target is ETV6 (Homo sapiens, UniProt P41212 1-452). Particulars: protein: recombinant; tags: N-terminal GST; dsDNA, one strand shown. In a few lines: as §1
Sequence of ETV6 (P41212 whole entry): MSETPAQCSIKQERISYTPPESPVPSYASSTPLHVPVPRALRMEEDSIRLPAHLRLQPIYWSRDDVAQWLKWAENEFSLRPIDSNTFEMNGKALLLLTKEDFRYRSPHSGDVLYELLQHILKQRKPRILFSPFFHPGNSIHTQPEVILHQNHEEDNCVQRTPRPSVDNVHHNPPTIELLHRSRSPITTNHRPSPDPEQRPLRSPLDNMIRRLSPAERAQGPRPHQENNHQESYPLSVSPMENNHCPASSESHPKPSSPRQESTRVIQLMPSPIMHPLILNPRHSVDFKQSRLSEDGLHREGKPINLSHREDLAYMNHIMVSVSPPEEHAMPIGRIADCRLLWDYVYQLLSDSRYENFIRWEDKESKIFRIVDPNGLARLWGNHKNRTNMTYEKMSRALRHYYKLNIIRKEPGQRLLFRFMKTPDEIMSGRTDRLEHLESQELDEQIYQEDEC

Sequence of ETV1 (P50549 whole entry): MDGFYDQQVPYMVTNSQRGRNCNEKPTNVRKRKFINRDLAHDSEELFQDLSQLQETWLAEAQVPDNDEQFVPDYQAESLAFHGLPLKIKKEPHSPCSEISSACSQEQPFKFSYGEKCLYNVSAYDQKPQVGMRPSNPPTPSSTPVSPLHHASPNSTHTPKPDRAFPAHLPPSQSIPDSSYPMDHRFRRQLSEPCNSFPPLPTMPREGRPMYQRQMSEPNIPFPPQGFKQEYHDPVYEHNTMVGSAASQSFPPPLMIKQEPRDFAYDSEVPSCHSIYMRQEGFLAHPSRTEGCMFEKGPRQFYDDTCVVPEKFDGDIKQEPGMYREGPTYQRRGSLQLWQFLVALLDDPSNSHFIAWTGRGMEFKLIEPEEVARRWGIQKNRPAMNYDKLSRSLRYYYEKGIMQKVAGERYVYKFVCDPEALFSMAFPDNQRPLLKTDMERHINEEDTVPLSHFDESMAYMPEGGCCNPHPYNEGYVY
Sequence of ELF4 (Q99607 whole entry): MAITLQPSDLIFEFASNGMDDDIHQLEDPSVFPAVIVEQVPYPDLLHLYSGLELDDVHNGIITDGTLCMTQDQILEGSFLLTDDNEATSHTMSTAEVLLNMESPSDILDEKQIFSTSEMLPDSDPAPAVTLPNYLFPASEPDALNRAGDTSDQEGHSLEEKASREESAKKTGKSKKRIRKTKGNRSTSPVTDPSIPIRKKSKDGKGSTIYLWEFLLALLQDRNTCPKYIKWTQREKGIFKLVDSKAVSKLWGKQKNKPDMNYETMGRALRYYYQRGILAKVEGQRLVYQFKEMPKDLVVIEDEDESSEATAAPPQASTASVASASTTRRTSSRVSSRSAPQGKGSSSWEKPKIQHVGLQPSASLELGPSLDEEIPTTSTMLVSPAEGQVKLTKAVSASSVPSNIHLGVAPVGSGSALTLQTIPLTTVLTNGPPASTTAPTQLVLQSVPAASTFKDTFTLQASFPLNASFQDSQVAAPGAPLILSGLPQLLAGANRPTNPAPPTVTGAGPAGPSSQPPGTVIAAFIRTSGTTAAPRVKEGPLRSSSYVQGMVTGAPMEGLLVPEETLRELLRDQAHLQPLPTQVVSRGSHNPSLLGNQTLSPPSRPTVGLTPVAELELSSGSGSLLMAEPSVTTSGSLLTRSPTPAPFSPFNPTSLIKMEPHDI
Sequence of HSF1 (Q00613 whole entry): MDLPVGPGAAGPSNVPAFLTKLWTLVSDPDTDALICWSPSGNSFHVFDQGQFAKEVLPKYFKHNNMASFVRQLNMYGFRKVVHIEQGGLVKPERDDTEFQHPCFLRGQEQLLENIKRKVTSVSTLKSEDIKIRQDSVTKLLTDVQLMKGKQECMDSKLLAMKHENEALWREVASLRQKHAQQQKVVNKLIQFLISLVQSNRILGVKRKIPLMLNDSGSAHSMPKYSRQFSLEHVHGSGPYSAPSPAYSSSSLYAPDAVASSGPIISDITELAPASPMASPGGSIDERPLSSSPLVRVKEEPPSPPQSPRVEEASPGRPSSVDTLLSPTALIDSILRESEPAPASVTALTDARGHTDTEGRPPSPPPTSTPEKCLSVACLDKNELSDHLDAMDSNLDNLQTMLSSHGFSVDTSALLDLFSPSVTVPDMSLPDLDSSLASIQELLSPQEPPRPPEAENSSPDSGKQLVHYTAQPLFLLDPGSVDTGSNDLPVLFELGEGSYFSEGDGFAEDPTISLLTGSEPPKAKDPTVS

Regarding CTTGCC, the binding signal is 1.29 fold enrichment (6-mer frequency, TF over GST control) with FEV; 1.17 fold enrichment (6-mer frequency, TF over GST control) in the experiment with ETV5; 1.1 fold enrichment (6-mer frequency, TF over GST control) with HSF1; 1.66 fold enrichment (6-mer frequency, TF over GST control) with SPIC; 1.26 fold enrichment (6-mer frequency, TF over GST control) with ELF4; 1.17 fold enrichment (6-mer frequency, TF over GST control) with ELK4. The binding signal with ETV2 is 1.24 fold enrichment (6-mer frequency, TF over GST control); in the experiment with ELF3, 1.43 fold enrichment (6-mer frequency, TF over GST control); with CRX, 1.1 fold enrichment (6-mer frequency, TF over GST control); with ETV1, 1.25 fold enrichment (6-mer frequency, TF over GST control); with ERF, 1.33 fold enrichment (6-mer frequency, TF over GST control); with ETV3L it was 1.31 fold enrichment (6-mer frequency, TF over GST control). In addition, the binding signal with ETS2 is 1.3 fold enrichment (6-mer frequency, TF over GST control); with SPDEF it was 1.44 fold enrichment (6-mer frequency, TF over GST control); in the experiment with ETV7 it was 1.54 fold enrichment (6-mer frequency, TF over GST control); in the experiment with ELF5, 1.29 fold enrichment (6-mer frequency, TF over GST control); with ETV3, 1.33 fold enrichment (6-mer frequency, TF over GST control); in the experiment with ETV6, 1.08 fold enrichment (6-mer frequency, TF over GST control).

Values taken from publication PMC7862700, “An all-to-all approach to the identification of sequence-specific readers for epigenetic DNA modifications on cytosine”.
